Screens as filed in PubChem.
G9a block = G9a (human) methyltransferase inhibition. G9a H3K9 monomethylation, AlphaScreen, 2 h. Potency, µM (highest dose often 102 µM), most hits filed as inhibitors. actives 8.8% (n = 350,000); note: nearly all actives have a fitted effect of over 75% in size
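Chemiluminescent proximity detection of H3K9 monomethylation, read after 10 min bead incubation in the dark. Reaction: 20 nM G9a, 500 nM biotin-H3K9 peptide, 20 uM SAM cofactor, 2 h, room temperature, following 15 min enzyme-compound preincubation.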
CtBP-E1A inh = inhibitors of CtBP/E1A interaction | AlphaScreen GST-E1A/His-CtBP binding, 1536-well; stronger effect = lower value | activity change, % (test concentration not listed) | actives 0.49% (n = 340,000) | AID 651724; in the data active = activity change below about -65%; inconclusive = mostly about -30% to -63%
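In 5 uL wells, 23 nL compound meets equimolar GST-E1A and His-CtBP (5X stock 125 nM each) for 2 h, 37 °C. Beads (5X, 50 ug/mL) then 1 h, 37 °C, dark.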
JMJD2A Tudor inh = JMJD2A Tudor domain (human) inhibition. Potency, µM (doses to about 114 µM), most hits filed as inhibitors. O75164. AlphaScreen JMJD2A-Tudor / H3K4me3 peptide binding. AID 504339. actives 4.4% (n = 390,000); note: nearly all actives have a fitted effect of over 50% in size
Six1-Eya2 inh = Six1/Eya2 interaction inhibition; activity change, % (test concentration not listed); actives 0.56% (n = 360,000); AlphaScreen GST-Six1/His-Eya2 binding, biochemical; stronger effect = lower value; Q15475+O00167; in the data active = activity change below about -65%; inconclusive = mostly about -30% to -63%
Target sequence (O00167 whole entry, looked up): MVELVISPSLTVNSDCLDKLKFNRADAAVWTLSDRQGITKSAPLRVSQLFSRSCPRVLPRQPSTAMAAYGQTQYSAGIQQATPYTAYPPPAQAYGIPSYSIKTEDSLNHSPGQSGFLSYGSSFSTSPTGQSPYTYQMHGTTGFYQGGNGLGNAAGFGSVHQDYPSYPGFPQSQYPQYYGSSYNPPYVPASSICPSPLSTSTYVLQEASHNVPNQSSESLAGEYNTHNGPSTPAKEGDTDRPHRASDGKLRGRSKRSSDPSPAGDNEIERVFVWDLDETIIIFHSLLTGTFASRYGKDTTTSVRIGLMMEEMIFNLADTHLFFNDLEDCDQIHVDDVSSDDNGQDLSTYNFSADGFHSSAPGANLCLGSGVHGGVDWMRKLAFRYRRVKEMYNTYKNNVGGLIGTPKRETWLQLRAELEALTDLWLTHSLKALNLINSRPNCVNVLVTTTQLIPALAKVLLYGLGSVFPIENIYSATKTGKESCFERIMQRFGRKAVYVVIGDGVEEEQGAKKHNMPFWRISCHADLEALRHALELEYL
Target sequence (Q15475 whole entry, looked up): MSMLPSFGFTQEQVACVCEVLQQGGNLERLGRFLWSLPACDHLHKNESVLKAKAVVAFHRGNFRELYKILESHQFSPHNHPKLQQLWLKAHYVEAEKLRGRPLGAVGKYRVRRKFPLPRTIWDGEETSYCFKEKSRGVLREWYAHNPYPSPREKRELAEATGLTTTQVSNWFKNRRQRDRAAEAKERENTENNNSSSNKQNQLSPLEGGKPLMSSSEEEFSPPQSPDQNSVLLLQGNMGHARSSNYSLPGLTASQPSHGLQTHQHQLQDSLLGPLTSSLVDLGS
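Six1/Eya2 binding was read as AlphaScreen signal after compounds were pinned into GST-Six1 plus His-tagged Eya2 (5X stock 250/500 nM) in pH 8.0 Tris/NaCl/TCEP buffer, beads added, then incubated 1 h, 37 C, dark.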
HP1b binding inh = blocks HP1-beta chromodomain binding to methylated histone tails. P83916. AlphaScreen HP1-beta / biotin-H3K9me3 peptide binding. Potency, µM (series often up to 114 µM), actives largely listed as inhibitors. actives 0.56% (n = 390,000). AID 540317; note: nearly all actives have a fitted effect of over 70% in size
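HP1-beta protein (50 nM final) preincubated 30 min at room temperature with biotinylated H3(1-18)K9me3 peptide (50 nM) in PBS pH 7.4, 0.01% Tween-20, then compound added for 30 min. AlphaScreen streptavidin donor/nickel chelate acceptor beads (10 ug/mL final), 30 min dark, luminescence read.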
BAZ2B block = inhibitors of human BAZ2B bromodomain; AlphaScreen BAZ2B-H3K14Ac peptide displacement; actives 4.4% (n = 360,000); AID 504333; Potency, µM (doses to about 114 µM), most hits filed as inhibitors; note: nearly all actives have a fitted effect of over 60% in size
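BAZ2B 50 nM plus b-H3(5-23)K14Ac 50 nM, PBS pH 7.4/0.01% Tween-20, 30 min RT; compound added (max 110 uM), 30 min RT; streptavidin donor/Ni-chelate acceptor beads 10 ug/mL final, 20 min dark; AlphaScreen read.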
A number is an active result; . = inactive; ? = inconclusive; / = not tested or not shown; ! = not active in a repeat; [ ] = dose if it differs, or a comment. A selection: hits, their analogues and other compounds. The true share with any hit is near 10%. Unless noted, calls come from the whole dose curve; as a rule, active = well fitted inhibition curve with a large enough effect; inconclusive = small, poorly fitted or top-dose-only effect; inactive = no such curve, though single readings can be large or run the other way.

SMILES	G9a block	CtBP-E1A inh	JMJD2A Tudor inh	Six1-Eya2 inh	HP1b binding inh	BAZ2B block
COc1ccc(CCNCC(=O)Nc2ccc(C)c(S(=O)(=O)N(C)C)c2)cc1	14.1µM	.	0.794µM	.	?	50.1µM
CCc1ccc(NC(=O)Cn2c(=O)n(CCc3ccccc3)c(=O)c3sc4ccccc4c32)cc1	.	/	.	/	.	.
O=C(O)c1cccc(Cl)n1	39.8µM	.	.[11.4 µM]	.	.	.
Cc1c(C(=O)N2CCCC2)oc2c1-c1[nH]ncc1CC2	50µM	.	.	.	.	.
NC(=O)/C(=C/c1ccco1)NC(=O)c1ccc(Br)o1	/	.	?	.	.	/
Nc1ccc(S(=O)(=O)Nc2ccccn2)cc1	25µM!	.	.	.	.	.
Cc1nn(-c2ccc(N3CCCC3)nn2)c(C)c1CCC(=O)Nc1ccc(F)cc1F	.	/	.	/	.	.
COc1ccc(S(=O)(=O)NC(CC(=O)O)c2ccco2)cc1 (centres undefined)	.	.	.	.	.	.
Fc1ccc(C(Nc2ccccc2Cl)c2nnc(-c3ccccc3Cl)o2)cc1 (centres undefined)	.	/	.	/	.	.
